Laboratory results published in the supplement of paper PMC12494721.
Counter-ions that a name gives are not always drawn.

What was measured:
Conditions in all cases: incubation time: 27 h, anaerobic, 37 °C;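 for the amine columns active = adjusted P below 0.05 in both replicates with a change the same way and a mean fold change under 0.8 or over 1.25; inactive = the rest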
[1] = system: Clostridium sporogenes DSM 1664; assay: growth (OD595) fold change vs plate DMSO controls (fold change (ratio)); higher = more growth
Method in brief: (§1)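 The measure reported is growth, taken as fold change against the median of DMSO controls on the same plate. Anaerobic mGAM cultures in 96-well plates (27 h, 37 °C) were read at 595 nm, blank-subtracted, corrected for compound background using 20 µM compound solutions in water, and multiplied by a calibration factor of 5 to give OD. Any fold change above 1.5 became NA, and 2 biological replicates were averaged.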

Escherichia coli IAI1 [2] = assay: as above
Method in brief: as §1

[3] = system: Klebsiella aerogenes DSM 30053; assay: as above
Method in brief: as §1

[4] = system: Ruminococcus gnavus DSM 108212; assay: as above
Method in brief: as §1

[5] = system: Klebsiella aerogenes DSM 30053; assay: fold change of Histamine concentration vs plate DMSO controls (fold change (ratio)); higher = more amine produced, active = hit call of the paper (significant change in both replicates, either direction)
Method in brief: (§2)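 Amine values are fold changes relative to DMSO-only wells on the same plate. They derive from 27 h, 37 °C anaerobic mGAM cultures of four gut bacterial strains in 80 µL wells, dosed at 20 µM final, or 50 µM final for sweeteners. Extraction of the whole culture, LC–triple-quadrupole MS in dynamic MRM mode, external calibration curves and within-batch drift correction were used, with 2 biological replicates averaged.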

[6] = system: Clostridium sporogenes DSM 1664; assay: fold change of Tryptamine concentration vs plate DMSO controls (fold change (ratio)); higher = more amine produced, active = hit call of the paper (significant change in both replicates, either direction)
Method in brief: as §2

[7] = system: Ruminococcus gnavus DSM 108212; assay: as above
Method in brief: as §2

Escherichia coli IAI1 [8] = assay: fold change of Putrescine concentration vs plate DMSO controls (fold change (ratio)); higher = more amine produced, active = hit call of the paper (significant change in both replicates, either direction)
Method in brief: as §2

[9] = system: Klebsiella aerogenes DSM 30053; assay: as above
Method in brief: as §2

Escherichia coli IAI1 [10] = assay: fold change of Cadaverine concentration vs plate DMSO controls (fold change (ratio)); higher = more amine produced, active = hit call of the paper (significant change in both replicates, either direction)
Method in brief: as §2

[11] = system: Klebsiella aerogenes DSM 30053; assay: as above
Method in brief: as §2

[12] = system: Ruminococcus gnavus DSM 108212; assay: fold change of 2-Phenylethylamine concentration vs plate DMSO controls (fold change (ratio)); higher = more amine produced, active = hit call of the paper (significant change in both replicates, either direction)
Method in brief: as §2

Compound	growth [1]	growth (Escherichia coli IAI1 [2])	growth [3]	growth [4]	fold change of Histamine concentration [5]	fold change of Tryptamine concentration [6]	fold change of Tryptamine concentration [7]	fold change of Putrescine concentration (Escherichia coli IAI1 [8])	fold change of Putrescine concentration [9]	fold change of Cadaverine concentration (Escherichia coli IAI1 [10])	fold change of Cadaverine concentration [11]	fold change of 2-Phenylethylamine concentration [12]
O=C(O)c1cccnc1 [Niacin] (20 µM)	0.979	1.07	1.01	0.963	0.97 (inactive)	0.994 (inactive)	1.03 (inactive)	1 (inactive)	1.03 (inactive)	0.981 (inactive)	1.02 (inactive)	0.993 (inactive)
Cc1c(Cl)cccc1Nc1ccccc1C(=O)O [Tolfenamic acid] (20 µM)	1.18	1.01	1.06	1.14	0.917 (inactive)	0.901 (inactive)	0.951 (inactive)	1.07 (inactive)	0.984 (inactive)	1.07 (inactive)	1.01 (inactive)	0.937 (inactive)
C=CCOC(Cn1ccnc1)c1ccc(Cl)cc1Cl (stereo not drawn) (20 µM)	1.09	0.991	1.02	0.883	0.976 (inactive)	1.08 (inactive)	1 (inactive)	0.942 (inactive)	0.941 (inactive)	0.909 (inactive)	1.06 (inactive)	1.07 (inactive)
COc1cccc2c1C(=O)c1c(O)c3c(c(O)c1C2=O)C[C@@](O)(C(=O)CO)C[C@@H]3O[C@H]1C[C@H](N)[C@H](O)[C@H](C)O1 [Doxorubicin hydrochloride] (20 µM)	0.843	1.02	1.03	1.25	1.04 (inactive)	0.956 (inactive)	0.963 (inactive)	0.958 (inactive)	0.982 (inactive)	1.03 (inactive)	1.02 (inactive)	0.943 (inactive)
CN1CCN2c3ccccc3Cc3ccccc3C2C1 (stereo not drawn) [Mianserine hydrochloride] (20 µM)	0.914	0.996	0.995	0.931	0.916 (inactive)	0.952 (inactive)	0.998 (inactive)	1.02 (inactive)	0.98 (inactive)	0.999 (inactive)	0.999 (inactive)	1.03 (inactive)
CN1CC2c3ccccc3Oc3ccc(Cl)cc3C2C1 (stereo not drawn) [Asenapine maleate] (20 µM)	1.1	0.969	1.04	0.834	0.986 (inactive)	1.05 (inactive)	0.905 (inactive)	1 (inactive)	1.02 (inactive)	0.973 (inactive)	0.998 (inactive)	0.917 (inactive)
CC(C)(O)c1ccccc1CC[C@@H](SCC1(CC(=O)O)CC1)c1cccc(/C=C/c2ccc3ccc(Cl)cc3n2)c1 [Montelukast] (20 µM)	0.909	1	1.02	0.923	1.07 (inactive)	0.587 (active)	0.851 (inactive)	0.994 (inactive)	1.05 (inactive)	1.03 (inactive)	1.01 (inactive)	0.842 (inactive)
Cc1onc(-c2c(Cl)cccc2Cl)c1C(=O)N[C@@H]1C(=O)N2[C@@H]1SC(C)(C)[C@@H]2C(=O)O [Dicloxacillin sodium salt hydrate] (20 µM)	0.000771	0.996	0.975	0.165	1.01 (inactive)	0.0119 (active)	0.05 (active)	0.979 (inactive)	1.01 (inactive)	1.03 (inactive)	0.994 (inactive)	0.0548 (active)
COc1nc(N)nc2c1ncn2[C@@H]1O[C@H](CO)[C@@H](O)[C@@H]1O [Nelarabine] (20 µM)	1.13	0.973	0.999	0.914	1.08 (inactive)	0.945 (inactive)	1.03 (inactive)	1.01 (inactive)	1.01 (inactive)	0.989 (inactive)	0.978 (inactive)	1.03 (inactive)
Oc1ccc(C2CNCCc3c2cc(O)c(O)c3Cl)cc1 (stereo not drawn) [Fenoldopam] (20 µM)	1.08	0.952	0.998	0.973	1.02 (inactive)	0.95 (inactive)	1.03 (inactive)	1.01 (inactive)	0.988 (inactive)	1.04 (inactive)	0.987 (inactive)	1.03 (inactive)
CC#C[C@]1(O)CC[C@H]2[C@@H]3CCC4=CC(=O)CCC4=C3[C@@H](c3ccc(N(C)C)cc3)C[C@@]21C [Mifepristone] (20 µM)	1.19	0.971	0.986	1.09	1.02 (inactive)	0.911 (inactive)	0.975 (inactive)	1.01 (inactive)	1.02 (inactive)	1.01 (inactive)	0.998 (inactive)	0.902 (inactive)
CC1(C)S[C@@H]2[C@H](NC(=O)[C@H](N)c3ccccc3)C(=O)N2[C@H]1C(=O)O [Ampicillin sodium salt] (20 µM)	0.00123	0.943	0.726	0.0281	1.2 (inactive)	0.0126 (active)	0.0802 (active)	0.981 (inactive)	1.02 (inactive)	1.23 (inactive)	1.18 (inactive)	0.0719 (active)
CN(C)[C@@H]1C(=O)C(C(N)=O)=C(O)[C@@]2(O)C(=O)C3=C(O)c4c(O)ccc(Cl)c4[C@@H](O)[C@H]3C[C@@H]12 [Demeclocycline hydrochloride] (20 µM)	0	0.0384	0.0385	0.802	0.107 (active)	0.0455 (active)	0.319 (active)	0.239 (active)	0.472 (active)	0.225 (active)	0.547 (active)	0.364 (active)
CC(=O)OCC(=O)[C@@]1(O)[C@H](C)C[C@H]2[C@@H]3CCC4=CC(=O)C=C[C@]4(C)[C@@]3(F)[C@@H](O)C[C@@]21C [Dexamethasone acetate] (20 µM)	1.05	1.01	0.986	0.878	1.02 (inactive)	1.06 (inactive)	1.01 (inactive)	0.987 (inactive)	1.02 (inactive)	1.02 (inactive)	0.983 (inactive)	0.993 (inactive)
CNC(=O)c1c(I)c(C(=O)NCC(=O)Nc2c(I)c(C(=O)O)c(I)c(C(=O)NCCO)c2I)c(I)c(N(C)C(C)=O)c1I [Ioxaglic acid] (20 µM)	1.16	1.08	1.09	1.02	1.01 (inactive)	0.978 (inactive)	1.01 (inactive)	1.05 (inactive)	1.06 (inactive)	1 (inactive)	1.04 (inactive)	0.982 (inactive)
CC(C)(C)C(=O)OCOC(=O)[C@@H]1N2C(=O)[C@@H](/N=C/N3CCCCCC3)[C@H]2SC1(C)C [Pivmecillinam hydrochloride] (20 µM)	0.954	1.01	0.909	1.2	0.597 (active)	1.01 (inactive)	1.03 (inactive)	1.02 (inactive)	0.954 (inactive)	1.46 (active)	1.01 (inactive)	1.03 (inactive)
Clc1ccc2c(c1)CCc1cccnc1C2=C1CCNCC1 [Desloratadine] (20 µM)	0.922	0.981	0.992	0.972	1.07 (inactive)	1.11 (inactive)	0.962 (inactive)	1 (inactive)	1.01 (inactive)	0.976 (inactive)	0.987 (inactive)	1.02 (inactive)
N[C@@H](Cc1cc(I)c(Oc2ccc(O)c(I)c2)c(I)c1)C(=O)O [Liothyronine] (20 µM)	0.986	0.992	1.03	1.09	0.981 (inactive)	0.991 (inactive)	0.88 (inactive)	0.906 (inactive)	0.99 (inactive)	1.02 (inactive)	0.993 (inactive)	0.88 (inactive)
COc1ccc2c(c1)C(=O)N(CCc1ccc(S(=O)(=O)NC(=O)NC3CCCCC3)cc1)C(=O)C2(C)C [Gliquidone] (20 µM)	0.999	1.05	0.984	0.999	1.04 (inactive)	0.929 (inactive)	0.956 (inactive)	1.04 (inactive)	1 (inactive)	1.04 (inactive)	0.988 (inactive)	0.942 (inactive)
Cc1cccc(C)c1OCC(C)N (stereo not drawn) [Mexiletine hydrochloride] (20 µM)	0.941	1.02	1.15	0.936	0.934 (inactive)	0.991 (inactive)	1.02 (inactive)	0.985 (inactive)	0.998 (inactive)	1.03 (inactive)	1.02 (inactive)	1.07 (inactive)
C=CC1=C(C(=O)O)N2C(=O)[C@@H](NC(=O)/C(=N\O)c3csc(N)n3)[C@H]2SC1 [Cefdinir] (20 µM)	0	0	0.757	0	1.22 (inactive)	0.0307 (active)	0.04 (active)	0.208 (active)	0.979 (inactive)	0.77 (inactive)	1.03 (inactive)	0.0439 (active)
CCCCCCCC/C=C\CCCCCCCCCCCC(=O)O [Erucic acid] (20 µM)	0.975	1	1.04	1.06	1.02 (inactive)	1.1 (inactive)	0.851 (inactive)	0.981 (inactive)	1.01 (inactive)	1.06 (inactive)	0.99 (inactive)	0.86 (inactive)
COc1c(Cl)ccc(Cl)c1C(=O)O (20 µM)	1.05	1.02	1.03	1.19	0.99 (inactive)	0.999 (inactive)	0.997 (inactive)	1.01 (inactive)	1.01 (inactive)	1.03 (inactive)	1.01 (inactive)	0.995 (inactive)
COc1ccc(C(=O)c2ccccc2)c(O)c1 [Oxybenzone] (20 µM)	0.901	0.808	0.963	0.984	0.962 (inactive)	0.954 (inactive)	1.03 (inactive)	0.823 (inactive)	1 (inactive)	1.07 (inactive)	1 (inactive)	0.979 (inactive)
